Results on 59 molecules are retold here after PubChem BioAssay AID488969 (Vanderbilt High Throughput Screening Facility, 2010).

In all, about 110,000 compounds were measured (“z-score”: median about -0.1, highest 2% from about 2 on). The full list was thinned out, with the highest values kept by preference. Activity calls are given as the source filed them.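 How the source made its calls: active means z-score in the third read window above 3 or below -3; inactive means the rest.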

Chain of Metabotropic glutamate receptor 8 (Rattus norvegicus) (P70579 whole entry, looked up): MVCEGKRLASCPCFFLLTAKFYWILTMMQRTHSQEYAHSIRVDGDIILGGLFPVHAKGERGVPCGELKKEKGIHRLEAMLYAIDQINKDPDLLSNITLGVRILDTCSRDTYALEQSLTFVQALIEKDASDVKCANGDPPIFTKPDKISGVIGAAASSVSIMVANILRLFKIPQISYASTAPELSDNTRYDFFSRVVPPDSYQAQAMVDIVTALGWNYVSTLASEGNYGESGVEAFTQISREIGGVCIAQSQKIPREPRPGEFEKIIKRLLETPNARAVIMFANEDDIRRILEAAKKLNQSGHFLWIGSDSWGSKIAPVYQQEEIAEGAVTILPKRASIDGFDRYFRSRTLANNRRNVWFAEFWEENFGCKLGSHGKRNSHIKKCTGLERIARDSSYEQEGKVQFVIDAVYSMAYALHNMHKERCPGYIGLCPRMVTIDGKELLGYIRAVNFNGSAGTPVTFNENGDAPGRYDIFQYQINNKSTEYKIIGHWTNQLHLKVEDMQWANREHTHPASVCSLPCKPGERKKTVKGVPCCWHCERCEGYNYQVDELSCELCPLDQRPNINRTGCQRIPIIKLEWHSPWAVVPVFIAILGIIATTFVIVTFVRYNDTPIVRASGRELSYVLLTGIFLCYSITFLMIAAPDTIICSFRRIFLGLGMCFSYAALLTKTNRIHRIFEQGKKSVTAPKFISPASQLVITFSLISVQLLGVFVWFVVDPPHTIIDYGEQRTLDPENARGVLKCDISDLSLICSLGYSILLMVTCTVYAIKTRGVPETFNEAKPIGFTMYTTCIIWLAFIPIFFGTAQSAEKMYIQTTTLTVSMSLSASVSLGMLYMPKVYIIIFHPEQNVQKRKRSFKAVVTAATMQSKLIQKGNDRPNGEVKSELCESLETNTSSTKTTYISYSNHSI

This assay has as its target Metabotropic glutamate receptor 8 (Rattus norvegicus) (UniProt P70579). Description: rat mGluR8 modulators via GIRK flux, primary screen, cell-based, thallium flux, HTS (AID 488969). Particulars: HEK293 rat mGluR8, GIRK (G protein-gated inwardly rectifying potassium channel) thallium flux, FluoZin2; at 10 µM; stronger effect = higher value; submaximal glutamate (EC20) added with thallium.
`O=C(CC1Nc2ccccc2NC1=O)NCCc1ccccc1` (centres undefined) registered a z-score of -0.0324.
Next, `C/C(=N/NC(=O)OC(C)(C)C)c1ccco1`: -0.124; `O=[N+]([O-])c1ccc(-c2cn(-c3ccc(Cl)cc3)c(=S)[nH]2)cc1`: 2.83; `O=c1c2ccccc2nc(-c2ccccc2)n1/N=C/c1ccc([N+](=O)[O-])cc1`: 6.71 (active).
Then `Cc1cc(C(=O)N=Nc2c(O)n(C(C)C)c3ccccc23)n[nH]1`, with 0.232; and `COc1ccc(OCC(O)CN(C2CCCCC2)C2CCCCC2)cc1` (centres undefined), with 0.744.
Take `COc1ccc2cc(Br)ccc2c1CC(=O)NC1CC(C)(C)NC(C)(C)C1`: the z-score was 3.91 (active).
Take `Cc1cc(Oc2ccc(C)c(Cl)c2)nc(SCC(=O)c2ccccc2)n1`: the z-score was -0.36.
For `CCCOc1ccc(C(=O)NNC(=S)NC(C)=O)cc1`, the z-score was 0.435.
`COC(=O)c1sccc1NC(=O)CSc1ccccc1NS(=O)(=O)c1cc(Cl)ccc1Cl`: the z-score is 8.63 (active).
`CC(C)NC(=O)/C(=N\O)c1ccccc1` showed a z-score of 0.0549.
For the molecule `CC(C)(C)N1CC2(c3ccccc3)CN(C(C)(C)C)CC(c3ccccc3)(C1)C2=O`, the z-score is 1.19.
For the molecule `CN1CCC(N(C)C(=S)Nc2ccc(SC(F)F)cc2)CC1`, the z-score is -0.0288.
Then `COc1ccccc1NC(=O)c1cccnc1`, with 0.226; and `CC(Sc1ccccc1)C(=O)Nc1ccc(S(=O)(=O)N2CCOCC2)cc1` (centres undefined), with 0.0953; and `O=C(NN=c1c(=O)c2ccccc2c1=O)c1ccccc1`, with 6.47 (active).
Next, `COc1ccc(N2CCN(C(=O)c3cccc(N4C(=O)C5CC=CC(C)C5C4=O)c3)CC2)cc1` (centres undefined): -0.43; `O=C(c1cc2ccccc2c(=O)o1)N1CCCC1`: 0.79; `CCN(CC)C(=O)CSc1nnc(CCNC(=O)OC(C)(C)C)o1`: 0.491.
Next, `N/C(=N\OC(=O)Cc1cccc2ccccc12)c1ccccn1`: 0.135.
Molecule `Cn1c(=O)[nH]c(=O)c2c1nc(NCCCn1ccnc1)n2Cc1ccc(F)cc1` returned a z-score of 0.613.
Next, `CSc1nnc(-c2cc3c(s2)-c2ccccc2CC3)o1`: 0.0264; `COn1c(=O)c(-c2cccs2)[n+]([O-])c2ccccc21`: 1.16.
In turn, `CCC1(C)CC(c2csc(N)n2)CCO1` (centres undefined) came in with a z-score of 2.98.
With `CC(=O)Nc1ccc(C(=O)NNC(=O)CCc2ccccc2)cc1`, the z-score was -0.185.
Then `CCOC(=O)C1C(=O)CC(C)(O)C(C(=O)OCC)C1c1ccc(N(CC)CC)cc1` (centres undefined), with -0.205; and `COc1nc(-c2ccccc2)cc(-c2ccc(OC)c(OC)c2)n1`, with -0.612.
For `CCc1nnc(NC(=O)c2ccc(S(=O)(=O)N3CCc4ccccc4C3)cc2)s1`, the z-score was -0.158.
Next, `COCCN1C(=O)c2ccccc2C(C(=O)NCC2CCCO2)C1c1c[nH]c2ccccc12` (centres undefined): -0.121; `CC1CCCCC1NC(=S)Nc1ccc(SC(F)F)cc1` (centres undefined): 5.08 (active).
`CC(=O)NCCn1c(SCC(=O)NCC2CCCO2)nc2ccccc2c1=O` (centres undefined) had a z-score of 0.564.
Turning to `CCC1(C)C(Nc2c(C)cccc2C)=NC(=S)N1c1ccc(NC(C)=O)cc1` (centres undefined), the z-score was -0.38.
Regarding `COC(=O)C1=C(C)OC(N)=C(C#N)C1c1ccccc1` (centres undefined), the z-score was -0.92.
Regarding `Cc1ccc(-c2cn(-c3ccccc3)c(SCC(N)=O)n2)cc1C`, the z-score is -1.06.
For the molecule `COc1cccc(C2c3c(oc4ccc(F)cc4c3=O)C(=O)N2CCN2CCOCC2)c1OC` (centres undefined), the z-score was -0.574.
As to `CCCN1CNC(=S)N(CC2CCCO2)C1` (centres undefined), the z-score came to 0.136.
The molecule `CCc1ccc2c(c1)C1(C(=O)N2)N2CCCC2C(C(=O)c2ccc3ccccc3c2)C12C(=O)Nc1ccccc12` (centres undefined) came in with a z-score of -0.276.
In turn, `CCCCCNC1=CC(=O)CC(c2ccccc2)C1` (centres undefined) showed a z-score of -0.123.
In turn, `CCn1c(SCC(=O)Nc2cccc(NC(C)=O)c2)nnc1C(C)C` showed a z-score of -0.322.
As to `CCc1nc(SCC(=O)Nc2c(C)n(C)n(-c3ccccc3)c2=O)n[nH]1`, the z-score is -0.584.
For `O=C(N/N=C/c1ccc2cccc(OCc3ccccc3)c2n1)c1ccc(Br)cc1`, the z-score was 3.65 (active).
Next, `C/C(=N/NC(=S)Nc1ccccc1)c1ccc2c(c1)OCO2`: 7.92 (active); `CCN(CC)CCCn1c(=S)[nH]c2ccccc2c1=O`: 0.126; `CC(=O)c1ccc(NC2CC(O)C(O)CO2)cc1` (centres undefined): 2.32.
Molecule `CCOC(=O)C1CCCN(C(=O)c2cc3c(-c4cccc(OC)c4)nn(C)c3s2)C1` (centres undefined) gave a z-score of -0.832.
Regarding `CC(=O)c1ccc(OC(=O)N(c2ccccc2)c2ccccc2)cc1`, the z-score was determined as 2.99.
Then `COc1cc(CN2CCN(c3cccc(Cl)c3)CC2)cc(OC)c1OC`, with -0.348; and `CCOC(=O)CSC1=Nc2ccccc2C2=NC(CC(=O)NCc3ccccc3)C(=O)N12` (centres undefined), with 2.91.
In turn, `Cn1c2c(c(O)c(-c3ccccc3)c1=O)C(=O)CC(C)(C)C2` displayed a z-score of -0.119.
As for `CCc1ccc(-c2cc(C(=O)NN3CCOCC3)c3ccccc3n2)cc1`, the z-score was -0.195.
Turning to `CC1CC(C)CN(Cc2nc(N)nc(Nc3ccc4ccccc4c3)n2)C1` (centres undefined), the z-score is 3.66 (active).
Next, `O=C(COC(=O)C12CC3CC(CC(C3)C1)C2)Nc1nc2c(F)c(F)c(F)cc2s1`: -0.635.
The molecule `CCCNC(=S)Nc1ccc(Oc2ccccc2)cc1` gave a z-score of 0.463.
Molecule `Cc1cc(C)c(C)c(S(=O)(=O)NNC(=O)c2cccc(S(=O)(=O)N3CCOCC3)c2)c1C` came in with a z-score of -0.174.
In the case of `CNC(=S)N/N=C(\C)c1ccc(Cl)s1`, the z-score is 3.13 (active).
On to `CCOC(=O)C1=C(CC)OC(N)=C(C#N)C1c1cccs1` (centres undefined), for which the z-score was -0.237.
`CCOC(=O)c1c(-c2ccc(C)o2)csc1NC(=O)CN(C)CC(=O)Nc1ccc(C)cc1` registered a z-score of -0.104.
Next, `CC1(C)CC(=O)N(CC(=O)O)c2ccccc2S1(=O)=O`: -0.22; `Cc1cc(=O)oc2cc(OCC(=O)Nc3cccc(S(=O)(=O)N(C)C)c3)ccc12`: -0.0464.
